For experiment [1], the target named is Rap guanine nucleotide exchange factor 3 (Homo sapiens) (UniProt O95398). Kind of experiment: Confirmatory qHTS for antagonist of cAMP-regulated guanine nucleotide exchange factor 3 (EPAC1) (AID 1645880). Also: nearly all actives have a fitted effect of over 55% in size. Also: potency is read from the fitted curve at half-maximal effect.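 As to activity, negative = inhibition: plate controls were DMSO only for no effect and full effect of the ATA control for full effect.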 The following applies: EPAC1 Rap1B-BODIPY-GDP exchange, fluorescence; activity, negative = inhibition: at 115 µM (top of the series). The gist of the method: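 Nucleotide exchange uses 100 nM EPAC1, 250 nM RAP1B-BODIPY-GDP and 50 uM GDP, with compounds in a concentration-titration series. After 5 min at room temperature, fluorescence (480 nm ex/540 nm em) is read every 5 min for 30 min. Data are normalized to control ATA and DMSO.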
A general note: In qHTS, concentration-response curves come from the screen itself.

Experiment [2] shares this target. As to the kind of experiment: Confirmatory qHTS for agonist of cAMP-regulated guanine nucleotide exchange factor 3 (EPAC1) (AID 1645881). Also: nearly all actives have a fitted effect of over 75% in size. Also: potency is read from the fitted curve at half-maximal effect.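 As to activation: EPAC1 catalysed release of BODIPY-GDP from Rap1B seen as fluorescence loss; 100% = effect of cAMP agonist control.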
The target of experiment [3] is Rap guanine nucleotide exchange factor 4 (Homo sapiens) (UniProt Q8WZA2). Kind of experiment: Confirmatory qHTS for agonist of cAMP-regulated guanine nucleotide exchange factor 4 (EPAC2) (AID 1645884).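 Also: nucleotide exchange releases bodipy-GDP from Rap1 and this lowers its fluorescence; nearly all actives have a fitted effect of over 65% in size.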 Also: potency is read from the fitted curve at half-maximal effect. As to activation: % is scaled to controls: 0 for no effect and ±100 for the full control effect.
The target in experiment [4] is Rap guanine nucleotide exchange factor 3 (Homo sapiens) (UniProt O95398). Kind of experiment: Counterscreen qHTS for agonist of cAMP-regulated guanine nucleotide exchange factor 3 (EPAC1) (AID 1645889). Also: nearly all actives have a fitted effect of over 40% in size. Also: potency is read from the fitted curve at half-maximal effect. As to activation: % of control where 0% means no effect. The essentials:
(§1)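 Rap1B–BODIPY-GDP (250 nM) with 50 uM GDP; compounds pin-transferred to 9.74 nM–152 uM final (activator) or from 7.32 nM upwards (inhibitor). Fluorescence Ex/Em 480/540 nm read at 5 and 30 min, then after adding cAMP or buffer, at room temperature.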
(In general: Counterscreens check selectivity or assay interference.)

For experiment [5] the target is unchanged. As to the kind of experiment: Counterscreen qHTS for antagonist of cAMP-regulated guanine nucleotide exchange factor 3 (EPAC1) (AID 1645888).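 Also: fluorescence loss as bound BODIPY-GDP is released from Rap1B; % of control where 0% means no effect.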 The essentials: as §1
In experiment [6] the target is DNA polymerase eta (Homo sapiens) (UniProt Q9Y253). Kind of experiment: qHTS for Inhibitors of Polymerase Eta: Confirmatory Assay for Cherry-picked Compounds (AID 720502). Also: potency is read from the fitted curve at half-maximal effect. The following applies: Pol eta primer extension, TAMRA/BHQ fluorescence, 10 min. The gist of the method: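 Strand-displacement fluorescence (525 nm excitation, 598 nm emission) was read kinetically at 0 and 10 min after adding 50 nM final TAMRA-reporter/BHQ-2-template substrate. Beforehand, 10 nM Pol eta had been exposed to compound for 15 min at room temperature.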

The target in experiment [7] is Phosphoglycerate kinase, glycosomal (Trypanosoma brucei brucei) (UniProt P07378). Kind of experiment: qHTS for inhibitors of Phosphogylcerate Kinase: Hit Validation Screen (AID 686980). Also: potency is read from the fitted curve at half-maximal effect; nearly all actives have a fitted effect of over 65% in size. As to conditions: TbPGK coupled GAPDH assay, Kinase-Glo luminescence. The essentials: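 Luminescent ATP detection (Kinase-Glo Plus) follows a 60-minute room-temperature incubation, with wells lacking PGK as controls. Buffer: 100 mM TEA (pH 7.6), 5 mM MgCl2, 0.01% Tween-20. Coupling enzyme GAPDH (100 nM final) supplies unstable 1,3-BPG in-well.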

Experiment [8] has as its target DNA polymerase iota (Homo sapiens) (UniProt Q9UNA4). As to the kind of experiment: qHTS for Inhibitors of Polymerase Iota: Confirmatory Assay for Cherry-picked Compounds (AID 720496). Also: potency is read from the fitted curve at half-maximal effect. As to conditions: Pol iota primer extension, TAMRA/BHQ fluorescence. The essentials: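 Recombinant human Pol iota (10 nM) was preincubated with compound for 15 min at room temperature, then 50 nM final primer/template substrate was added; the substrate carried a TAMRA-labeled reporter strand and a BHQ-2-quenched template. Fluorescence was read at 0 and 10 min.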

For experiment [9], the target named is Bifunctional 3'-5' exonuclease/ATP-dependent helicase WRN (Homo sapiens) (UniProt Q14191). Kind of experiment: qHTS for Inhibitors of WRN Helicase: Confirmatory Assay for Cherry-picked Compounds. (AID 720497). Also: potency is read from the fitted curve at half-maximal effect; nearly all actives have a fitted effect of over 65% in size. The following applies: WRN helicase DNA unwinding, fluorescence kinetic. The essentials: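 Compound and 20 nM WRN incubated 15 min, RT. Forked duplex (100 nM) plus ATP (2 mM) added. Fluorescence monitored kinetically and normalized to controls.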

Experiment [10] deals with DNA polymerase kappa (Homo sapiens) (UniProt Q9UBT6). Kind of experiment: qHTS for Inhibitors of Polymerase Kappa: Confirmatory Assay for Cherry-picked Compounds (AID 720501). Also: potency is read from the fitted curve at half-maximal effect. As to conditions: purified Pol-kappa, fluorescent strand-displacement substrate. The gist of the method: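 10 nM human Pol-kappa was preincubated with compound 15 min at room temperature, then 50 nM (final) primer/template substrate with TAMRA-labeled reporter strand and BHQ-2-labeled template added. Fluorescence (Ex 525, Em 598 nm) read at 0 and 10 min.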

The target of experiment [11] is RecQ-like DNA helicase BLM (Homo sapiens) (UniProt P54132). As to the kind of experiment: qHTS for Inhibitors of WRN Helicase: BLM Helicase Counterscreen for WRN Inhibitors (AID 720503). Also: potency is read from the fitted curve at half-maximal effect; nearly all actives have a fitted effect of over 60% in size. The following applies: Recombinant BLM helicase DNA unwinding, red fluorescence. The essentials: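 BLM (1 nM) was preincubated with compounds for 15 min at room temperature in Tris-HCl pH 8.0, 50 mM NaCl, 2 mM MgCl2 buffer. Unwinding started with 100 nM DNA and 2 mM ATP (final); red fluorescence was read twice, 15 min apart.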

Experiment [12] in a line: qHTS for Inhibitors of Ubiquitin-specific Protease USP2a Using CHOP2 as the Reporter: K633 Counterscreen (AID 652168). Also: % of control where 0% means no effect. The essentials: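 Cell-free interference counterscreen without USP2a: compounds pinned into enzyme-free buffer (20 mM Tris pH 8, 2 mM beta-mercaptoethanol, 0.05% Chaps), then DiUb K48-4IQF substrate added (100 nM stock); fluorescence read kinetically, Ex 525/Em 598.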

A short description of experiment [13]: qHTS for Inhibitors of Ubiquitin-specific Protease USP2a Using CHOP2 as the Reporter: Cytotox Assay (AID 652170).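 Also: plate controls were DMSO-treated cells for no effect and wells without cells for full effect; nearly all actives have a fitted effect of over 70% in size.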 The gist of the method: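 HCT116 human colon cancer cells, 600 per well in DMEM with 10% FBS, exposed to compounds for 72 hr at 37 deg C. ATP measured by CellTiter-Glo luminescence, normalized to DMSO cells and no-cell background.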
Experiment [14] deals with Ubiquitin carboxyl-terminal hydrolase 2 (Homo sapiens) (UniProt O75604). As to the kind of experiment: qHTS for Inhibitors of Ubiquitin-specific Protease USP2a Using CHOP2 as the Reporter: K484 Substrate (AID 652173).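 Also: cleavage of internally quenched K48 di-ubiquitin substrate measured as rising fluorescence over time; potency is read from the fitted curve at half-maximal effect; nearly all actives have a fitted effect of over 70% in size.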 The following applies: USP2 cleavage of DiUb K48 IQF substrate, fluorescence. The essentials:
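USP2 (dispensed at 5 nM) was pinned with compounds, then DiUb K48 internally quenched fluorescent substrate (dispensed at 100 nM) was added. The buffer was 20 mM Tris pH 8, 2 mM beta-mercaptoethanol and 0.05% CHAPS. Cleavage was read kinetically as rising fluorescence, Ex 525/Em 598.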

Experiment [15] is described as follows: AP1 Signaling Pathway (AID 357; active = well fitted curve in either direction with a large enough effect, not every such curve was filed as active;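 also: ME-180 reporter cells stimulated with EGF at its EC50 level; % is scaled to controls: 0 for no effect and ±100 for the full control effect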). The following applies: ME-180 (cervical carcinoma) AP-1-bla reporter, EGF-induced, beta-lactamase ratio, 5 h; at 7.69 µM (top of the series) unless noted. The essentials: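 Titration-series screen for positive or negative modulators of EC50 EGF-induced signaling in ME-180 cells carrying an AP-1-driven beta-lactamase reporter. After 5 hours at 37 degrees Celsius, CCF4 460nm/530nm emission ratio gave %Activity; AC50 values derived.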

The nature of experiment [16]: NFAT Signaling Pathway (AID 444; active = well fitted curve in either direction with a large enough effect, not every such curve was filed as active;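 also: carbachol stimulus at about its EC50 of 1 µM final; % is scaled to controls: 0 for no effect and ±100 for the full control effect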). As to conditions: Jurkat NFAT-bla M1, carbachol, beta-lactamase ratio, 5 h; at 7.69 µM (top of the series) unless noted. The essentials:
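Jurkat cells with NFAT-driven β-lactamase reporter and co-expressed M1 receptor, stimulated with carbachol (final 1 uM, ~EC50), compound titration, 5 h at 37 °C. CCF4 loaded 1 h at RT; 460/530 nm ratio gave %activity and AC50.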

Experiment [17] in a line: Stat Signaling Pathway (AID 446; active = well fitted curve in either direction with a large enough effect, not every such curve was filed as active;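 also: ME-180 cervical cancer cells given 40 pM IL-6 alongside compound; SIE-controlled beta-lactamase reporter measured as 460/530 nm FRET emission ratio; % is scaled to controls: 0 for no effect and ±100 for the full control effect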). The gist of the method:
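ME-180 SIE-bla cells; overnight plating; cpd + IL-6 40 pM, 5 h, 37 C; LiveBLAzer 2.5 h RT; 460/530 nm emission ratio. Normalized to 300 pM IL-6 and 125 nM JAK inhibitor controls.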

In experiment [18] the target is Glucocorticoid receptor (Homo sapiens) (UniProt P04150). As to the kind of experiment: GR-GFP Redistribution (AID 450;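 active = compounds whose dose series gives a full or clear partial fitted curve of increased nuclear translocation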; also: potency is read from the fitted curve at half-maximal effect). The following applies: U2OS GR-GFP nuclear translocation, laser cytometry, 2 h.
Experiment [19] deals with Tumor susceptibility gene 101 protein (Homo sapiens) (UniProt Q99816). As to the kind of experiment: qHTS Assay for Iinhibitors of HIV-1 Budding by Blocking the Interaction of PTAP/TSG101: Hit Validation (AID 651600). Also: potency is read from the fitted curve at half-maximal effect; nearly all actives have a fitted effect of over 70% in size. The gist of the method: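 Measuring PTAP–Tsg101 interaction by FP: protein at 10 uM and fluorescent peptide at 50 nM (final), buffer 10 mM HEPES pH 7.5 with 0.15 M NaCl, 3 mM EDTA, 0.1 mM TCEP, 0.01% Tween 20; 20 min incubation, r.t.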

A number with no mark means an inactive call. Inconclusive results are not listed. Some of the results follow. The source made the active and inactive calls. Unless noted, calls follow the shape of the dose curve; as a rule, active = well fitted curve in the direction sought with a large enough effect; inconclusive = small, poorly fitted or top-dose-only effect, or another doubt; inactive = no such curve, though single readings can be large; an effect the other way counts as inactive or inconclusive.

Rap guanine nucleotide exchange factor 4 (Homo sapiens), sequence (Q8WZA2 whole entry, looked up): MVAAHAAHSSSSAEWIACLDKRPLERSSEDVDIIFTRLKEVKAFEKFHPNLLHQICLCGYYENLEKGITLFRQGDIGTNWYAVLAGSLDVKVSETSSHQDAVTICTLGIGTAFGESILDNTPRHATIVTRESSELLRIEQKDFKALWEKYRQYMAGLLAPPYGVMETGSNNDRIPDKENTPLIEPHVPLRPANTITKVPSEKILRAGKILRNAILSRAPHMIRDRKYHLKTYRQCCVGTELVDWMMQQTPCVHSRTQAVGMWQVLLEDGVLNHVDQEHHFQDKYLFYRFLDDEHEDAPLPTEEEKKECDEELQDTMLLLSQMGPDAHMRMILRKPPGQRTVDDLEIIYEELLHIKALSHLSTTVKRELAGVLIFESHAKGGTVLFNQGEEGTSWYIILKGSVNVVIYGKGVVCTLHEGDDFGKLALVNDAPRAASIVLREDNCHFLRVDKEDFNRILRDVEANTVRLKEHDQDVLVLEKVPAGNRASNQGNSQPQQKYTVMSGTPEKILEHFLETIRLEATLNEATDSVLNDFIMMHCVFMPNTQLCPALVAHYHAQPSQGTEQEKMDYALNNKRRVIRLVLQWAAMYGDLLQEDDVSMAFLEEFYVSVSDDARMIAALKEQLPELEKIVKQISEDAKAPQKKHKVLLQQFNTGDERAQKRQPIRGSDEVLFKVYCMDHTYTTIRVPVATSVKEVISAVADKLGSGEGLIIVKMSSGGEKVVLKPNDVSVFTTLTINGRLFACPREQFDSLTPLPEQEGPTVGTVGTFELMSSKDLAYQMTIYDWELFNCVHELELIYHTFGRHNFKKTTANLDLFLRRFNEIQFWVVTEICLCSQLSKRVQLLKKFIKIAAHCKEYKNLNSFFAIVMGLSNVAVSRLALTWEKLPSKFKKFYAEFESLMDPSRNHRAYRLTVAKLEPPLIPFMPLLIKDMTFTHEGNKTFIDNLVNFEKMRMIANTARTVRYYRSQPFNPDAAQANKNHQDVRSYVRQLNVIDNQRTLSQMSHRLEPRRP
Rap guanine nucleotide exchange factor 3 (Homo sapiens), sequence (O95398 whole entry, looked up): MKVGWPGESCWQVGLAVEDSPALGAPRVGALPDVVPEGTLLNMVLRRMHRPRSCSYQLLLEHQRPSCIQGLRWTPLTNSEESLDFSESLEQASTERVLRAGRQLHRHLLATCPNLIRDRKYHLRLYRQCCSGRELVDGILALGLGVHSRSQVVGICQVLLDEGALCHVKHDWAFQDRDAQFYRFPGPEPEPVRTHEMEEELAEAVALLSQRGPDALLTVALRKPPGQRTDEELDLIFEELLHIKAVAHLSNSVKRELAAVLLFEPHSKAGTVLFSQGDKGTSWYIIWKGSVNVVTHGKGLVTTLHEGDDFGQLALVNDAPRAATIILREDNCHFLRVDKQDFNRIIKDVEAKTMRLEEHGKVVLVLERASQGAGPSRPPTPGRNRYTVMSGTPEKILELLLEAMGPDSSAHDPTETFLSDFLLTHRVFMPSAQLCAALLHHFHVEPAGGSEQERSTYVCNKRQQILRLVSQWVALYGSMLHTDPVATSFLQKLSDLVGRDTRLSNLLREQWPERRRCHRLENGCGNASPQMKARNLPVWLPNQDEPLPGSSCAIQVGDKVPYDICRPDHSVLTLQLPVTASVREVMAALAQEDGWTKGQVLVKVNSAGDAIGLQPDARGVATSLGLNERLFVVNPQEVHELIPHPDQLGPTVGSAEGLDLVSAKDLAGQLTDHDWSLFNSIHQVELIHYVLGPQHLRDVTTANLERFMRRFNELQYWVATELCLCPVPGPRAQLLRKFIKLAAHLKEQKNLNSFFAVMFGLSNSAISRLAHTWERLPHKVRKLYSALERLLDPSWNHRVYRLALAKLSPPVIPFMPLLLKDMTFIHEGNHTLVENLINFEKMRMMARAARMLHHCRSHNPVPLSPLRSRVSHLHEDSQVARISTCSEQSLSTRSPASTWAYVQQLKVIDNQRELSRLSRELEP
DNA polymerase eta (Homo sapiens), sequence (Q9Y253 whole entry, looked up): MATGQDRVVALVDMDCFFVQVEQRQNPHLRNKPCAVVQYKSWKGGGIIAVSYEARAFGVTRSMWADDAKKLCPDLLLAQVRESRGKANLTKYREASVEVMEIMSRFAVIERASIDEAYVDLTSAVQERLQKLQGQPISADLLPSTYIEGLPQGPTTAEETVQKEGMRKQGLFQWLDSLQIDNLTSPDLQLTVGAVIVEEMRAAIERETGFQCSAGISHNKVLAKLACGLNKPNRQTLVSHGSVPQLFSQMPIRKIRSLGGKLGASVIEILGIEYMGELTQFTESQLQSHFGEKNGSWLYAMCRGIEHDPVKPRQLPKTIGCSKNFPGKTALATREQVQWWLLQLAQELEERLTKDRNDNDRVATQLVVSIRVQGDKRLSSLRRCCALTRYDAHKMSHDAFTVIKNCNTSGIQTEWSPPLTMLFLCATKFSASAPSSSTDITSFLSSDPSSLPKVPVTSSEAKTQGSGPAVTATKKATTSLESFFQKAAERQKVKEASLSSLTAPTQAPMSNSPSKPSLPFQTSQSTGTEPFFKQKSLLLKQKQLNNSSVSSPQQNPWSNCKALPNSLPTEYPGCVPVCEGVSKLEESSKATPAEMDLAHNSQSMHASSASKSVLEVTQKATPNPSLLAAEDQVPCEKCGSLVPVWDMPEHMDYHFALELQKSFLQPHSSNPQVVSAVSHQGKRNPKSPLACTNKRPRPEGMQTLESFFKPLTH
DNA polymerase kappa (Homo sapiens), sequence (Q9UBT6 whole entry, looked up): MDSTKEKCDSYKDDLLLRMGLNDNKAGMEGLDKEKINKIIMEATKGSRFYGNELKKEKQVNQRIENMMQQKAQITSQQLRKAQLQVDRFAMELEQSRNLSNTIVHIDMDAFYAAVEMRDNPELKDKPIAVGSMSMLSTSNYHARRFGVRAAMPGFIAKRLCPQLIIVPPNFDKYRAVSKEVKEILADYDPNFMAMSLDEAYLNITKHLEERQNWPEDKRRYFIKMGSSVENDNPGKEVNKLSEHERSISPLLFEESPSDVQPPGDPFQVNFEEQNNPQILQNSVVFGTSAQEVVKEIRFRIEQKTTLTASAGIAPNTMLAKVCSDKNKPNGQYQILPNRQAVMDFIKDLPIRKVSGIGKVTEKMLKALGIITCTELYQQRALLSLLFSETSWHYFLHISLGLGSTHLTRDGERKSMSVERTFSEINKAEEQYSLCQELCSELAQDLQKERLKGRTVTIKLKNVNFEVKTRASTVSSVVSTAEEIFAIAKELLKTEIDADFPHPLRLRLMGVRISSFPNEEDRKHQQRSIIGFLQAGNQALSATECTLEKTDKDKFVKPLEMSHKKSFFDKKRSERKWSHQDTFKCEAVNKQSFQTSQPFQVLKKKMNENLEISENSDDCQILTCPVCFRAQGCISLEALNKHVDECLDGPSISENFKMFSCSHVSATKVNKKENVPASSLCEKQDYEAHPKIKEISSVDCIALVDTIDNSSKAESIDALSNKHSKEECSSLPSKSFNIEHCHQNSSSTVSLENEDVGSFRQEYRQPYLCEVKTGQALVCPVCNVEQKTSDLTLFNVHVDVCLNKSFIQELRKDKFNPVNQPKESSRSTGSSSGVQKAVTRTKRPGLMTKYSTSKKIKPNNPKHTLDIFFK
Ubiquitin carboxyl-terminal hydrolase 2 (Homo sapiens), sequence (O75604 whole entry, looked up): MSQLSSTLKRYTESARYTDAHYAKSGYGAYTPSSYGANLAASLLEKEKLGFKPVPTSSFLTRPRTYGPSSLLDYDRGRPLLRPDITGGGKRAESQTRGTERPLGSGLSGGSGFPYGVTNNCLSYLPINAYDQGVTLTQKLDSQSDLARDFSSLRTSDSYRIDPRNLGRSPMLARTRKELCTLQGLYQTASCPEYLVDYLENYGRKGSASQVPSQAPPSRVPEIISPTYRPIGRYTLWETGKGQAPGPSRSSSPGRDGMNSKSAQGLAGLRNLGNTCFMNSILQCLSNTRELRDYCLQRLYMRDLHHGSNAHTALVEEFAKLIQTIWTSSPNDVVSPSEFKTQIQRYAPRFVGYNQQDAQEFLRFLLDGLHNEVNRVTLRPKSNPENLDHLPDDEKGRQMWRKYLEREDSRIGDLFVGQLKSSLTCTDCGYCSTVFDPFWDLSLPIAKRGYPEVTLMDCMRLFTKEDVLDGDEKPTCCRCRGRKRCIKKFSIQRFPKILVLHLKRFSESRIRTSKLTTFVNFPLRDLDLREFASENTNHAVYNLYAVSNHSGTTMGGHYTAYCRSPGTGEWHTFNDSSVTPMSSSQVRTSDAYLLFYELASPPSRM
DNA polymerase iota (Homo sapiens), sequence (Q9UNA4 whole entry, looked up): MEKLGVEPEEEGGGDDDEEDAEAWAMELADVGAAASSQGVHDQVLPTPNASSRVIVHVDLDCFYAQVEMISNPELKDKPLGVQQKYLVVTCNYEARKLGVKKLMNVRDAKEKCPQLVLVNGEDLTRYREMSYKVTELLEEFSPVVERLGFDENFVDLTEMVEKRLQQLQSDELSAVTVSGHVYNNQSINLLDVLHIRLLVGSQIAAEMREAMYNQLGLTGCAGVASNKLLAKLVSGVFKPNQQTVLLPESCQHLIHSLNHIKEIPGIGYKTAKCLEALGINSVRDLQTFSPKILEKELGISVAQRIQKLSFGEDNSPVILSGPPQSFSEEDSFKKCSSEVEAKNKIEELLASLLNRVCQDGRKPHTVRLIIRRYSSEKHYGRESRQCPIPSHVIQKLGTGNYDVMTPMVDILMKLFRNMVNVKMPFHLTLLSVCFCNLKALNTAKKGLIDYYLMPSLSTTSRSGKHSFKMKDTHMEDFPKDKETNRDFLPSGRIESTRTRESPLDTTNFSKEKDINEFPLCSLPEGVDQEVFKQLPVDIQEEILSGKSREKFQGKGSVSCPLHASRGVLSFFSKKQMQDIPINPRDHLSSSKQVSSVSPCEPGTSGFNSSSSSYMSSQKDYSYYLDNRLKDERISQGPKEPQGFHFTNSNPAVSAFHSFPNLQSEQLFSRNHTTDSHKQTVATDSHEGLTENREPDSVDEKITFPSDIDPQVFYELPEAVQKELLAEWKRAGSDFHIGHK

For `CCC1SC2=NC(C)=C(C(=O)OC)C(c3cccs3)N2C1=O` (stereo not given), the Potency result in [1] and in experiment [2] was “inactive” each time. Besides, the activation is -2.13% [at 17.1 µM, percent relative to cAMP agonist control] in experiment [3] and 5.87% [at 30.8 µM] in experiment [4].
In the case of `CCOCCCn1c(=N)c(S(=O)(=O)c2ccccc2)cc2c(=O)n3cc(C)ccc3nc21`, the Potency result in [1], in experiment [2], in [3] and in experiment [4] was “inactive” in each case.
Take `CCOC(=O)c1[nH]c2ccc(OCC)cc2c1NC(=O)CN1CCN(c2ccccn2)CC1`: the Potency result in experiment [1], in [2], in experiment [3], in experiment [5] and in experiment [4] was “inactive” throughout.
For `O=C(CN1C(=O)N/C(=C\c2ccccc2OCc2ccc(C(=O)O)cc2)C1=O)Nc1ccc(F)cc1`, the Potency in experiment [1] is 42.6 µM (active). Further, the Potency entry in experiment [2], in experiment [3], in experiment [5] and in experiment [4] was “inactive” throughout.
In the case of `Cc1cccc(Cn2c(C)nc3c(N)c(C)c(C)cc32)c1`, the Potency entry in experiment [1], in experiment [2], in experiment [3] and in experiment [4] was “inactive” throughout.
Regarding `Cc1cc(C(=O)N/N=C/c2ccc(O)c([N+](=O)[O-])c2)c(C)n1-c1ccc(F)cc1`, the Potency in experiment [6] was 75.7 µM (active); in [1] it was 42.6 µM (active). In addition, the Potency entry in experiment [2], in [3], in [5] and in experiment [4] was “inactive” each time.
For the molecule `CC(=O)Nc1scc(-c2ccccc2)[n+]1-c1ccc(C)cc1`, the Potency entry in [1] and in experiment [2] was “inactive” throughout. Further, the activation in [3] was 11.2% [at 17.1 µM, percent relative to cAMP agonist control]; in experiment [4], 4.92% [at 30.8 µM]. For the same molecule, in [5], the activity change, negative = inhibition was -4.14% [at 30.8 µM].
Turning to `O=c1ccc2c(-c3ccccc3S(=O)(=O)O)c3ccc(O)c(O)c3oc-2c1O`, the Potency in experiment [7] is 0.366 µM (active); in [8], 0.597 µM (active); in experiment [9] it was 0.541 µM (active); in experiment [10], 1.06 µM (active); in experiment [6], 1.07 µM (active); in experiment [11], 0.136 µM (active). Also, the Potency in [1] was 7.94 µM (active). For the same molecule, the Potency result in experiment [2] was “inactive”. Also, the activation was -12% [at 17.1 µM, percent relative to cAMP agonist control] in experiment [3] and -15.5% [at 30.8 µM] in experiment [4]. Also, in experiment [5], the activity change, negative = inhibition is -28.7% [at 30.8 µM].
As to `O=C(O)c1ccccc1N=N/C(=N/Nc1cc(S(=O)(=O)O)ccc1O)c1ccccc1`, in [1], the Potency is 44.7 µM (active). Besides, the Potency result in experiment [2] is “inactive”. The activation in experiment [3] is -5.11% [at 17.1 µM, percent relative to cAMP agonist control]; in experiment [4], -1.6% [at 30.8 µM]. The activity change, negative = inhibition in experiment [5] was -3.19% [at 30.8 µM].
On to `CCOC(=O)CSc1nc2c(c(=O)n(C)c(=O)n2C)n1Cc1ccccc1F`, for which the Potency result in experiment [1], in [2], in [3], in [5] and in experiment [4] was “inactive” throughout.
Turning to `Cc1cc(NS(=O)(=O)c2ccc(Nc3nc(-c4ccc(C)c(C)c4)cs3)cc2)no1`, the molecule was classed as inactive in experiment [12] and in experiment [13]. The Potency in [14] is 27.3 µM (active); in experiment [1] it was 75.7 µM (active). Further, the Potency result in experiment [2], in [3] and in experiment [5] was “inactive” each time.
Take `CCc1c(C)c(C#N)c2nc3ccccc3n2c1-n1nc(C)cc1C`: the activity change, negative = inhibition in experiment [15] was -8.93% [at 17.2 µM]; in [16] it was -9.34% [at 17.2 µM]; in experiment [5] it was 12.9% [at 30.8 µM]. For the same molecule, in experiment [17], the molecule was classed as inactive. The Potency in experiment [18] is above 20.6 µM. Moreover, the Potency result in [1] and in experiment [2] was “inactive” in each case. In addition, the activation in experiment [3] was 5.42% [at 17.1 µM, percent relative to cAMP agonist control]; in [4] it was 30.6% [at 30.8 µM].
As for `CCOC(=O)/C(C#N)=C\c1ccc(N2CCN(C/C=C/c3ccccc3)CC2)cc1`, the Potency in experiment [19] was 20.6 µM (active); in experiment [2] it was 79.4 µM (active); in experiment [3] it was 100 µM (active); in [4] it was 70.8 µM (active). For the same molecule, the Potency result in experiment [1] and in experiment [5] was “inactive” throughout.
As for `O=S(=O)(O)c1cc(O)c2cc(Nc3ccccc3)ccc2c1`, the Potency in experiment [1] was 37.9 µM (active). Besides, the Potency result in [2], in [3], in experiment [5] and in [4] was “inactive” each time.
Consider `Cc1ccc(C(=O)C=Cc2ccc3c(c2)OCO3)c(C)c1`, for which the Potency result in [1] and in experiment [2] was “inactive” each time. The activation in experiment [3] is -0.688% [at 17.1 µM, percent relative to cAMP agonist control]; in experiment [4] it was 12.3% [at 30.8 µM].

These data come from PubChem BioAssay (NCATS).
